According to PubChem BioAssay (EPA / NIEHS):
Calls of active or inactive are those of the source. How the source made its calls: active means hit-call score of the fitted dose curve at least 0.9, where 1 is the maximum; inactive means score below 0.9.

Experiments:
[1] = ATG_M_19_CIS: Attagene CIS-FACTORIAL HepG2 Assay for M19 Transcription Factor (Internal Marker) (AID 2282939); conditions: HepG2 Attagene CIS-FACTORIAL M19 internal marker reporter; actives raise or lower the signal
Outline: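 Signals come from fluorescence of labelled reporter-specific PCR fragments resolved by capillary electrophoresis, following 24 h treatment of HepG2 cells transfected with cis-promoter reporter units; activity was fitted in both directions relative to DMSO.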

[2] = ATG_ERE_CIS: Attagene CIS-FACTORIAL HepG2 Assay for Estrogen Response Element (ERE) (AID 2282940); conditions: HepG2 ERE cis-reporter, Attagene RNA transcript; actives raise or lower the signal
Outline: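 Fluorescence of capillary-separated, FAM-labelled reporter cDNA fragments indicates reporter mRNA levels in HepG2 cells exposed to chemicals for 24 h. Transient transfection with cis-regulated units; data fitted in both directions against DMSO.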

[3] = ATG_Ets_CIS: Attagene CIS-FACTORIAL HepG2 Assay for human Erythroblast Transformation Specific (ETS) (AID 2282941); conditions: HepG2 ETS cis-reporter transcription, actives raise or lower the signal
Outline: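 Steps: transfect HepG2 with multiple reporter units; treat compound 24 h; isolate RNA, DNase-treat, reverse-transcribe; PCR-amplify, label with 6-FAM, digest with HpaI; separate by capillary electrophoresis. Activity fitted both directions versus DMSO.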

[4] = biological target: Hepatocyte nuclear factor 3-beta (Homo sapiens) (UniProt Q9Y261); test: ATG_FoxA2_CIS: Attagene CIS-FACTORIAL HepG2 Assay for human Forkhead box A2 (FOXA2) (AID 2282942); conditions: HepG2 cis-reporter transcription factor activity, 24 h; actives raise or lower the signal
Chain of Hepatocyte nuclear factor 3-beta (Homo sapiens) (Q9Y261 whole entry, looked up): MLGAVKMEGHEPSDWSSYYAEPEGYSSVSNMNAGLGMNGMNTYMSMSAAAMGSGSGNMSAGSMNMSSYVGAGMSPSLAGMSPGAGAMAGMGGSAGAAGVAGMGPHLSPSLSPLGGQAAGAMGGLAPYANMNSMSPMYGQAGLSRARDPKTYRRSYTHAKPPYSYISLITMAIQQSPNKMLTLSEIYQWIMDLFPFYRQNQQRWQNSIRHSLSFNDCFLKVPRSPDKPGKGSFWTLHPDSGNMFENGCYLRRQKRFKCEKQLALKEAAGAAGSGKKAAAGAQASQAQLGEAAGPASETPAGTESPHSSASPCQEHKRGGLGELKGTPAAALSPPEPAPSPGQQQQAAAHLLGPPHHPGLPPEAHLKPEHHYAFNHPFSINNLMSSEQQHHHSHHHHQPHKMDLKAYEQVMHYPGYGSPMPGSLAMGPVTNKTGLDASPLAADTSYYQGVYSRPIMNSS
Outline: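 Readout: fluorescent reporter transcripts resolved by capillary electrophoresis after RT-PCR. Transiently transfected HepG2, 24 h compound exposure, endogenous TF activity at cis promoter elements. Gain or loss of signal fitted relative to DMSO.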

[5] = ATG_FoxO_CIS: Attagene CIS-FACTORIAL HepG2 Assay for human Forkhead box O (FoxO) (AID 2282943); conditions: HepG2 Attagene cis-reporter, FoxO element, mRNA; actives raise or lower the signal
Outline: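 HepG2, transient MRTU transfection (cis element, endogenous TFs). Dose 24 h. TriZol RNA → oligo(dT) RT → PCR → 6-FAM primer extension → HpaI cut → CE. Gain/loss vs DMSO.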

[6] = ATG_GATA_CIS: Attagene CIS-FACTORIAL HepG2 Assay for human GATA Binding Protein (AID 2282944); conditions: HepG2 GATA cis-element reporter, Attagene multiplex mRNA; actives raise or lower the signal
Outline: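 After transfecting HepG2 cells with multiple cis-regulated reporter units, chemicals are dosed for 24 h; isolated RNA undergoes RT-PCR and fluorescent labeling before capillary electrophoresis, with activity expressed against DMSO.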

[7] = ATG_GLI_CIS: Attagene CIS-FACTORIAL HepG2 Assay for human Zinc Finger Protein GLI1 (AID 2282945); conditions: HepG2, Attagene cis-factorial reporter mRNA, GLI element; actives raise or lower the signal
Outline: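 Bidirectional curve fits relative to DMSO, using reporter mRNA levels from RT-PCR plus capillary electrophoresis. Cells were HepG2 transiently carrying cis-regulated reporter constructs, harvested 24 h after dosing.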

[8] = ATG_GRE_CIS: Attagene CIS-FACTORIAL HepG2 Assay for human Glucocorticoid Response Elements (GRE) (AID 2282947); conditions: HepG2 GRE cis-reporter, Attagene multiplex mRNA; actives raise or lower the signal
Outline: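 Assay uses human hepatoma HepG2 cells transfected with cis-promoter reporter units, exposed 24 h. mRNA from reporters detected by RT-PCR plus capillary electrophoresis; DMSO serves as negative control and baseline.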

[9] = ATG_ISRE_CIS: Attagene CIS-FACTORIAL HepG2 Assay for human Interferon Regulatory Factor 1 (IRF1) binding to an Interferon-Stimulated Response Element (ISRE) (AID 2282948); conditions: HepG2 ISRE cis-reporter (Attagene), mRNA transcription readout; actives raise or lower the signal
Outline: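 Transfected HepG2 (multiple reporter transcription units, cis elements) dosed 24 h. RNA → oligo(dT) RT → PCR → 6-FAM primer extension → HpaI → CE. DMSO = negative control/baseline.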

[10] = biological target: Bile acid receptor (Homo sapiens) (UniProt Q96RI1); test: ATG_IR1_CIS: Attagene CIS-FACTORIAL HepG2 Assay for human Nuclear Receptor Subfamily 1 Group H Member 4 (NR1H4), IR1 submotif (AID 2282946); conditions: IR1 reporter transcription, actives raise or lower the signal
Chain of Bile acid receptor (Homo sapiens) (Q96RI1 whole entry, looked up, the tested form may be a part): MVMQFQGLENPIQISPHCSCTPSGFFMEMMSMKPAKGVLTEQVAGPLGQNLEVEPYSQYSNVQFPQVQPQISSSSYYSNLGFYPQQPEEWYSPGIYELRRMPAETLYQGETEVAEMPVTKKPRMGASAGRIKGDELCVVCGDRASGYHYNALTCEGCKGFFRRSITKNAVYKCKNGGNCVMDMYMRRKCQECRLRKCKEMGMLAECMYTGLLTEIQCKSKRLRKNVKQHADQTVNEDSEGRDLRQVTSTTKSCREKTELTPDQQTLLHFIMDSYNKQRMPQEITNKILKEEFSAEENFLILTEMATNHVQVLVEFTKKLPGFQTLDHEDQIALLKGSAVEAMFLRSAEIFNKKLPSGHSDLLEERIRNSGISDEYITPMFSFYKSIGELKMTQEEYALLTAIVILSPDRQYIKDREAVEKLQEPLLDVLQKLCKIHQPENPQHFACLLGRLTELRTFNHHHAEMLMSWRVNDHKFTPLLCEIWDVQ
Outline: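 Cells (human HepG2) carry transiently transfected cis-promoter reporter transcription units. Compounds are incubated 24 h, total RNA is reverse-transcribed and amplified, and labelled fragments are resolved by capillary electrophoresis. Curves use DMSO as baseline.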

Measured: AC50

C=CCCl
not listed: [10]
inactive: all other assays above

NC(=O)c1ccc(N)nc1
active: [3] 100 µM
not listed: [5]
inactive: all other assays above

O=[N+]([O-])c1c2ccccc2cc2ccccc12
active: [2] 7.14 µM
not listed: [5] | [10]
inactive: all other assays above

CCC(C)(C#N)N=NC(C)(C#N)CC (centres undefined)
not listed: [8] | [10]
inactive: all other assays above

Cc1cc(C(F)(C(F)(F)F)C(F)(F)F)ccc1NC(=O)c1cccc(I)c1C(=O)NC(C)(C)CS(C)(=O)=O
not listed: [5]
inactive: all other assays above

CCOP(=O)(OCC)SCCSCC
not listed: [8] | [10]
inactive: all other assays above

CCCSP(=S)(OCC)Oc1ccc(Cl)cc1Cl (centres undefined)
active: [2] 10.3 µM
not listed: [10]
inactive: all other assays above

O=C(O)COc1ccc(Cl)cc1
not listed: [5] | [10]
inactive: all other assays above

C1CN2CCN1CC2
not listed: [8] | [10]
inactive: all other assays above

O=NN1CCCCCC1
not listed: [5]
inactive: all other assays above

N#Cc1ccccc1N
not listed: [5]
inactive: all other assays above

CCOC(=O)c1ccccc1S(=O)(=O)NC(=O)Nc1nc(Cl)cc(OC)n1
not listed: [5]
inactive: all other assays above

C=CC(=O)[O][Sn]([CH2]CCC)([CH2]CCC)[CH2]CCC
inactive: [1] | [3] | [9]
active: [2] 0.0146 µM | [4] 0.694 µM | [6] 0.536 µM | [7] 0.602 µM | [10] 0.0956 µM | [8] 0.412 µM

CCCCC(CC)C(=O)Cl (centres undefined)
not listed: [5]
inactive: all other assays above

CC(C)CP(=S)(S)CC(C)C
not listed: [5]
inactive: all other assays above

Nc1ccc(-c2ccccc2)cc1
active: [2] 32 µM
not listed: [8] | [10]
inactive: all other assays above

Cc1cc(C(C)(C)c2ccc(O)c(C)c2)ccc1O
inactive: [1] | [4] | [10]
active: [2] 0.265 µM | [3] 20.2 µM | [6] 91.3 µM | [7] 74.7 µM | [8] 79.5 µM | [9] 50 µM

Nc1nc(N)nc(Cl)n1
not listed: [10]
inactive: all other assays above

Nc1c(Oc2ccccc2)cc(O)c2c1C(=O)c1ccccc1C2=O
not listed: [5]
inactive: all other assays above

CN(C1CCCCC1)C1CCCCC1
not listed: [10]
inactive: all other assays above

FC(F)OCC(F)(F)C(F)(F)F
not listed: [3]
inactive: all other assays above

Cc1cc(Cl)ccc1OC(C)C(=O)O (centres undefined)
not listed: [3] | [8] | [10]
inactive: all other assays above

CC(C)CC(C)(c1ccc(O)cc1)c1ccc(O)cc1
active: [9] 11.1 µM
not listed: [2]
inactive: all other assays above
